Values joined by “and” are separate entries in the source; they are usually repeats but may differ in a detail not shown here. Equal entries are not always repeated. A structure can be active in one record and inactive in another. Active and inactive are the calls of the source. The calls were made as follows: active = hit-call score of the fitted dose curve at least 0.9, where 1 is the maximum; inactive = score below 0.9.
assay: BSK_MyoF_SRB: Viability Assessment in the BioMAP Diversity Plus: MyoF Assay (AID 2284267); conditions: primary human lung fibroblasts
Protocol: BSK_MyoF is a cell-based, multiplexed-readout assay that uses lung fibroblasts, […], with measurements taken at 24 hours after chemical dosing in a microplate: 96-well plate.BSK_MyoF_SRB is an assay component measured in the BSK_MyoF assay. It measures 0.1% sulforhodamine related to cell death using Sulforhodamine staining technology.Data from the assay component BSK_MyoF_SRB was analyzed at the endpoint, BSK_MyoF_SRB, in the positive analysis fitting direction relative to DMSO as the negative control and baseline of activity. Using a type of viability reporter, gain or loss-of-signal activity can be used to understand protein changes. To generalize the intended target to other relatable targets, this assay endpoint is annotated to the 'cell morphology' intended target family, where the subfamily is 'cell conformation'.
The levels of cell surface (or secreted, indicated by the prefix "s") biomarker endpoints were measured by ELISA. Overt cytotoxicity to cells in confluent adherent cultures (all systems other than the BT system) was assessed by measuring total protein levels using sulforhodamine B (SRB) staining in parallel cultures at the time of biomarker measurements, indicated as SRB endpoints. For proliferation assays for adherent cell types, individual cell types are cultured at sub-confluence and relative cell numbers quantified by SRB staining at time points optimized for each system (48 h: 3C and CASM3C systems; 72 h: BT and HDF3CGF systems; 96 h: SAg system). SRB was performed by staining cells with 0.1% SRB after fixation with 10% TCA and reading wells at 560 nm.Viability and proliferation of PBMC (T cells) was quantified by Alamar Blue reduction for the SAg and BT systems. For PBMC viability (referred to as PBMC Cytotoxicity within the assay endpoint names), cells were plated (75,000/well in a 96-well plate) and then chemical samples added for 1 h before addition of activators, SEB and TSST-1 (20 ng/mL final concentration each). Cells were incubated for 90 h. Then, Alamar Blue (20 uL/well) (Invitrogen, Cat DAL1100) was added for 6 h, and the plates were read with a fluorescence microplate reader at 546/580 nm (excitation/emission). For PBMC proliferation, cells were plated and activated as above but incubated for only 16 h prior to addition of Alamar Blue. Plates were read after 6 h.

SMILES	outcome	AC50
O=C(F)C1(F)C(F)(F)C(F)(F)C(F)(F)C(F)(F)C1(F)F	inactive	
Cc1cc(C)c(O)c(C(C)(C)C)c1		35.9 µM (active)
Cc1ccc(S(=O)(=O)C(I)I)cc1		8.6 µM (active)
COC(F)(C(F)F)C(F)(F)F (stereo not given)	inactive	
CCN(CC)c1ccc(C=O)cc1	inactive	
O=C(O)C(F)(F)OC(F)(F)C(F)(F)OC(F)(F)C(F)(F)OC(F)(F)F	inactive	
C=CC(=O)OCC(F)(F)C(F)(F)C(F)(F)C(F)(F)C(F)(F)C(F)(F)C(F)(F)C(F)F	inactive	
O=C=NCc1cccc(CN=C=O)c1	inactive	
CCN(CCO)S(=O)(=O)C(F)(F)C(F)(F)C(F)(F)C(F)(F)C(F)(F)C(F)(F)C(F)(F)C(F)(F)F		19.4 µM (active) and 23.3 µM (active)
O=C(O)CCC(F)(F)C(F)(F)C(F)(F)F	inactive	
CCN(CC)c1ccc(C=O)c(O)c1	inactive	
CNS(=O)(=O)C(F)(F)C(F)(F)C(F)(F)C(F)(F)C(F)(F)C(F)(F)C(F)(F)C(F)(F)F	inactive	
NC(=O)C(F)(F)C(F)(F)C(F)(F)F	inactive	
FC(F)(F)C(F)(F)C(F)(F)C(F)(F)C(F)(F)C(F)(F)C(F)(F)CCI	inactive	
OCCCCC(F)(F)C(F)(F)C(F)(F)C(F)(F)F	inactive	
Nc1cc([N+](=O)[O-])cc(Cl)c1O	inactive	
Brc1nc2ccccc2s1	inactive	
NCC(F)(F)C(F)(F)C(F)(F)C(F)(F)C(F)(F)C(F)(F)C(F)(F)C(F)(F)F	inactive	
FC(F)(F)C(F)(F)C(F)(F)CC1CO1 (stereo not given)	inactive	
OCC(F)(F)C(F)(F)C(F)(F)C(F)(F)C(F)(F)C(F)(F)C(F)(F)C(F)(F)CO	inactive	47.2 µM (active)

SMILES	outcome	AC50
O=C(c1ccccc1)c1ccc(O)cc1O	inactive	
O=C(O)C(F)(F)C(F)(F)C(F)(F)OC(F)(F)F	inactive	
O=C(O)C(F)(F)C(F)(F)C(F)(F)OC(F)(C(F)(F)F)C(F)(F)F	inactive	
FC(F)(F)C(F)(F)C(F)(F)C(F)(F)C(F)(F)C(F)(F)CC[Si](Cl)(Cl)Cl	inactive	
O=C1C=CC(=O)N1c1ccc(Cc2ccc(N3C(=O)C=CC3=O)cc2)cc1		3.58 µM (active)
NS(=O)(=O)C(F)(F)C(F)(F)C(F)(F)C(F)(F)C(F)(F)C(F)(F)F		13.4 µM (active) and 30 µM (active)
C=C(C)C(=O)OCC(F)(F)C(F)(F)C(F)(F)C(F)F	inactive	
NCC(F)(F)C(F)(F)C(F)(F)C(F)(F)C(F)(F)C(F)(F)F	inactive	
O=C1c2c(O)ccc(Nc3ccc(CCO)cc3)c2C(=O)c2c([N+](=O)[O-])ccc(O)c21		11 µM (active)
OCC(F)(F)C(F)(F)C(F)(F)CO	inactive	
CCN(CC)c1ccc(N=Nc2ccccc2)cc1		20 µM (active)
O=S(=O)(O)CCC(F)(F)C(F)(F)C(F)(F)C(F)(F)F	inactive	
CO[Si](C)(CCC(F)(F)C(F)(F)C(F)(F)C(F)(F)C(F)(F)C(F)(F)F)OC	inactive	
O=C(Cl)C(F)(F)C(F)(F)C(F)(F)C(F)(F)C(F)(F)C(F)(F)C(F)(F)F	inactive	
O=C(O)C(F)(F)C(F)(F)C(F)(F)C(F)(F)C(F)(F)C(F)(F)C(F)F	inactive	
O=S(=O)(Cl)C(F)(F)C(F)(F)C(F)(F)C(F)(F)C(F)(F)C(F)(F)C(F)(F)C(F)(F)F	inactive	
OCC(F)(F)C(F)(F)C(F)(F)C(F)(F)C(F)(F)C(F)(F)CO	inactive	
OCCCC(F)(F)C(F)(F)C(F)(F)C(F)(F)C(F)(F)C(F)(F)C(F)(F)C(F)(F)F		12.9 µM (active) and 12.4 µM (active)
O=C(O)CCC(F)(F)C(F)(F)C(F)(F)C(F)(F)C(F)(F)C(F)(F)C(F)(F)F	inactive	
